Test results published in PubChem BioAssay AID1159580 (chemical genetic matrix, 2015).
About 2,000 (36%) of roughly 5,500 compounds were called active. Another 18% or so got no clear call; they are omitted. This is one part of the list. Unmarked numbers belong to inactive results. Rule as the data show it: active = normalized growth mostly below about 0.91 (no sharp cut-off); inconclusive = no clear call, values can overlap the other calls; inactive = mostly above about 0.92.

Test: chemical genetic growth profiling, strain panel (AID 1159580);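 also: tested at 20 µM; growth read once vehicle control cultures reached saturation at 30 °C; 1 = growth at the plate median or of vehicle wells; lower values mean less growth of the strain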
Settings: S. cerevisiae deletion strains, growth OD

Compound `O=c1[nH]c2ccccc2n1CCCN1CCC(n2c(=O)[nH]c3cc(Cl)ccc32)CC1` has a normalized growth (locus YAL013W, strain DEP1, active compounds read low) of 0.982, a normalized growth (locus YAL021C, strain ccr4, active compounds read low) of 0.982 and a normalized growth (locus YAL026C, strain drs2, active compounds read low) of 1.01. The normalized growth (locus YAL030W, strain snc1, active compounds read low) was 0.991, the normalized growth (locus YAL040C, strain CLN3, active compounds read low) was 1 and the normalized growth (locus YBL061C, strain skt5, active compounds read low) was 0.981. It also gave a normalized growth (locus YBR009C, strain hhf1, active compounds read low) of 0.967, a normalized growth (locus YBR023C, strain chs3, active compounds read low) of 0.982 and a normalized growth (locus YBR171W, strain sec66, active compounds read low) of 0.979. The normalized growth (locus YBR231C, strain swc5, active compounds read low) was 0.945, the normalized growth (locus YBR279W, strain paf1, active compounds read low) was 0.992 and the normalized growth (locus YCL011C, strain gbp2, active compounds read low) was 0.987. The normalized growth (locus YCL016C, strain dcc1, active compounds read low) was 0.989, the normalized growth (locus YCL061C, strain MRC1 (second series), active compounds read low) was 1.01 and the normalized growth (locus YCL069W, strain vba3, active compounds read low) was 0.978. For the same compound, the normalized growth (locus YCR088W, strain abp1, active compounds read low) was 0.983, the normalized growth (locus YDL005C, strain med2, active compounds read low) was 0.971 and the normalized growth (locus YDL040C, strain nat1, active compounds read low) was 0.959. It also gave a normalized growth (locus YDR001C, strain nth1, active compounds read low) of 0.969, a normalized growth (locus YDR069C, strain doa4, active compounds read low) of 0.971 and a normalized growth (locus YDR137W, strain rgp1, active compounds read low) of 1.05. The normalized growth (locus YDR159W, strain sac3, active compounds read low) was 0.956, the normalized growth (locus YDR195W, strain ref2) was 0.979 and the normalized growth (locus YDR297W, strain sur2, active compounds read low) was 0.984. For the same compound, the normalized growth (locus YDR334W, strain swr1, active compounds read low) was 0.976, the normalized growth (locus YDR335W, strain msn5, active compounds read low) was 0.961 and the normalized growth (locus YDR363W, strain ESC2, active compounds read low) was 1. For the same compound, the normalized growth (locus YDR392W, strain spt3, active compounds read low) was 0.942, the normalized growth (locus YEL003W, strain gim4, active compounds read low) was 0.976 and the normalized growth (locus YEL037C, strain rad23, active compounds read low) was 0.974. It also gave a normalized growth (locus YEL061C, strain CIN8 (second series), active compounds read low) of 0.98, a normalized growth (locus YER002W, strain NOP16, active compounds read low) of 0.997 and a normalized growth (locus YER015W, strain faa2, active compounds read low) of 0.976. The normalized growth (locus YER016W, strain bim1, active compounds read low) was 1, the normalized growth (locus YER111C, strain swi4, active compounds read low) was 0.976 and the normalized growth (locus YER155C, strain BEM2 (second series), active compounds read low) was 0.863 (active). It also gave a normalized growth (locus YFR010W, strain ubp6, active compounds read low) of 0.951, a normalized growth (locus YGL167C, strain pmr1, active compounds read low) of 0.964 and a normalized growth (locus YGL173C, strain kem1, active compounds read low) of 0.964. For the same compound, the normalized growth (locus YGL227W, strain vid30, active compounds read low) was 0.972, the normalized growth (locus YGL240W, strain doc1, active compounds read low) was 0.927 and the normalized growth (locus YGL253W, strain hxk2, active compounds read low) was 1.01. It also gave a normalized growth (locus YGR078C, strain PAC10, active compounds read low) of 1.01, a normalized growth (locus YGR229C, strain SMI1, active compounds read low) of 1.01 and a normalized growth (locus YHR013C, strain ard1, active compounds read low) of 0.965. The normalized growth (locus YHR027C, strain rpn1, active compounds read low) was 0.997, the normalized growth (locus YHR030C, strain SLT2, active compounds read low) was 1.02 and the normalized growth (locus YHR079C, strain IRE1, active compounds read low) was 0.994. The normalized growth (locus YHR142W, strain chs7, active compounds read low) was 0.981, the normalized growth (locus YJL092W, strain hpr5, active compounds read low) was 0.965 and the normalized growth (locus YJL095W, strain BCK1 (second series), active compounds read low) was 0.982. It also gave a normalized growth (locus YJL095W, strain BCK1, active compounds read low) of 0.997, a normalized growth (locus YJL115W, strain asf1, active compounds read low) of 0.994 and a normalized growth (locus YJL129C, strain trk1, active compounds read low) of 0.916. The normalized growth (locus YJL154C, strain vps35, active compounds read low) was 0.958, the normalized growth (locus YJL164C, strain tpk1, active compounds read low) was 0.997 and the normalized growth (locus YJL166W, strain qcr8, active compounds read low) was 0.929. For the same compound, the normalized growth (locus YJL187C, strain SWE1, active compounds read low) was 0.978, the normalized growth (locus YJR066W, strain TOR1, active compounds read low) was 0.932 and the normalized growth (locus YKL160W, strain elf1, active compounds read low) was 0.964. It also gave a normalized growth (locus YKR026C, strain gcn3, active compounds read low) of 0.982, a normalized growth (locus YKR091W, strain srl3, active compounds read low) of 0.984 and a normalized growth (locus YLL001W, strain dnm1, active compounds read low) of 0.917. The normalized growth (locus YLL026W, active compounds read low) was 0.969, the normalized growth (locus YLL041C, strain sdh2, active compounds read low) was 0.988 and the normalized growth (locus YLR027C, strain aat2, active compounds read low) was 0.972. It also gave a normalized growth (locus YLR113W, strain HOG1, active compounds read low) of 1, a normalized growth (locus YLR221C, strain rsa3, active compounds read low) of 1.01 and a normalized growth (locus YLR258W, strain gsy2, active compounds read low) of 0.998. For the same compound, the normalized growth (locus YLR262C, strain YPT6 (second series), active compounds read low) was 0.999, the normalized growth (locus YLR320W, strain mms22, active compounds read low) was 1 and the normalized growth (locus YLR342W, strain FKS1, active compounds read low) was 0.933. For the same compound, the normalized growth (locus YLR357W, strain rsc2, active compounds read low) was 0.937, the normalized growth (locus YLR370C, strain arc18, active compounds read low) was 0.966 and the normalized growth (locus YLR384C, strain iki3, active compounds read low) was 0.978. The normalized growth (locus YML120C, strain ndi1, active compounds read low) was 0.962, the normalized growth (locus YMR058W, strain fet3, active compounds read low) was 0.959 and the normalized growth (locus YMR125W, strain sto1, active compounds read low) was 1.02. It also gave a normalized growth (locus YMR129W, active compounds read low) of 0.982, a normalized growth (locus YMR205C, strain PFK2, active compounds read low) of 0.978 and a normalized growth (locus YMR231W, strain pep5, active compounds read low) of 0.977. It also gave a normalized growth (locus YMR307W, strain GAS1, active compounds read low) of 0.992, a normalized growth (locus YNL071W, strain lat1, active compounds read low) of 0.989 and a normalized growth (locus YNL175C, strain NOP13, active compounds read low) of 1.01. The normalized growth (locus YNL183C, strain NPR1, active compounds read low) was 0.955, the normalized growth (locus YNL197C, strain WHI3, active compounds read low) was 1.02 and the normalized growth (locus YNL209W, strain ssb2, active compounds read low) was 0.992. The normalized growth (locus YNL224C, strain SQS1, active compounds read low) was 1, the normalized growth (locus YNL248C, strain rpa49, active compounds read low) was 0.996 and the normalized growth (locus YNL322C, strain KRE1 (second series), active compounds read low) was 0.975. It also gave a normalized growth (locus YNR049C, strain mso1, active compounds read low) of 0.983, a normalized growth (locus YOR001W, strain rrp6, active compounds read low) of 0.952 and a normalized growth (locus YOR070C, strain gyp1, active compounds read low) of 0.991. It also gave a normalized growth (locus YOR080W, strain dia2, active compounds read low) of 0.96, a normalized growth (locus YOR083W, strain WHI5 (second series), active compounds read low) of 0.926 and a normalized growth (locus YOR083W, strain WHI5, active compounds read low) of 0.911. The normalized growth (locus YOR106W, strain vam3, active compounds read low) was 0.927, the normalized growth (locus YOR231W, strain MKK1, active compounds read low) was 1.01 and the normalized growth (locus YOR265W, strain rbl2, active compounds read low) was 0.986. For the same compound, the normalized growth (locus YOR270C, strain vph1, active compounds read low) was 0.936, the normalized growth (locus YOR290C, strain snf2, active compounds read low) was 0.988 and the normalized growth (locus YPL051W, strain arl3, active compounds read low) was 0.971. It also gave a normalized growth (locus YPL078C, strain atp4, active compounds read low) of 0.926, a normalized growth (locus YPL106C, strain sse1, active compounds read low) of 0.998 and a normalized growth (locus YPL240C, strain hsp82, active compounds read low) of 0.997. For the same compound, the normalized growth (locus YPL241C, strain CIN2, active compounds read low) was 1.01 and the normalized growth (locus YPL256C, strain CLN2, active compounds read low) was 0.995.
